From PubChem BioAssay (Tox21)
Inconclusive results are not listed. Where a call stands in place of a potency, no number is given. Some structures have more than one record in an assay (separate samples or runs), and their calls can disagree. Calls of active or inactive are those of the source. Unless noted, the call rests on the fitted dose curve; in most records, active means well fitted curve in the direction sought with a large enough effect in the repeat runs; inconclusive means weak or mixed curves; inactive means no such curve, though single readings can be large; an effect the other way counts as inactive or inconclusive.

How the values were obtained:
[1] = qHTS assay to identify small molecule antagonists of the retinoid acid receptor (RAR) signaling pathway - cell viability counter screen (AID 1159551); further: nearly all actives have a fitted effect of over 35% in size
Method in brief: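 Viability of C3RL4 cells is quantified from ATP by luminescence after 6 h treatment at 37 C with compounds and 1 uM retinol.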

[2] = qHTS assay to identify small molecule antagonists of the retinoic acid receptor (RAR) signaling pathway (AID 1159552; further: nearly all actives have a fitted effect of over 50% in size)
Method in brief: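 Retinol signaling pathway inhibitors screened in C3RL4 RARE-luciferase reporter cells seeded overnight at 37 C, then compounds added with 1 uM (final) retinol as pathway substrate. After 6 hr at 37 C, luciferase luminescence read after 30 min at room temperature.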

[3] = qHTS assay to identify small molecule agonists of the retinoic acid receptor (RAR) signaling pathway (AID 1159553); settings: C3RL4 RARE luciferase reporter, agonist, 6 h; activation: at 73.3 µM (top of the series) unless noted; further: potency means the concentration at half of the fitted maximal effect
Method in brief: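 Compounds dissolved in DMSO were pinned onto C3RL4 cells seeded the previous day, and plates were held 6 hr at 37 C. RARE-driven luciferase output was then read by luminescence.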

[4] = qHTS assay to identify small molecule antagonists of the estrogen related receptor (ERR) signaling pathway from Tox21 library - cell viability counter screen (AID 1224834); further: nearly all actives have a fitted effect of over 30% in size; further: potency means the concentration at half of the fitted maximal effect
Method in brief: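 In this quantitative HTS format, ERR cells receive compounds in DMSO and are incubated for 17.5 h at 37 C. Live-cell protease activity is then detected with CellTiter-Fluor.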

[5] = molecular target: Luciferin 4-monooxygenase (Photinus pyralis) (UniProt P08659); experiment: qHTS assay to identify small molecule inhibitors of firefly luciferase (AID 1224835); further: nearly all actives have a fitted effect of over 25% in size; further: potency means the concentration at half of the fitted maximal effect
Method in brief: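 Quantitative HTS format; KM concentrations of both substrates. Purified P. pyralis FLuc activity quantified from luminescence images.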

[6] = qHTS assay to identify small molecule antagonists of the estrogen related receptor (ERR) signaling pathway (AID 1224819;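 further: luminescence from an ERR-driven luciferase reporter measured with One-Glo reagent; nearly all actives have a fitted effect of over 50% in size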)
Method in brief: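 ERR reporter cells were plated at 2,000 cells/well and left 6 h at 37 C/5% CO2 before pin-tool transfer of compounds in DMSO. After 18 h at 37 C, One-Glo was added and luminescence was read 30 min later at room temperature.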

[7] = qHTS assay to identify small molecule agonists of the estrogen related receptor (ERR) signaling pathway (AID 1224820)
Method in brief: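 Luminescence readout (One-Glo, 30 min RT) from NTP-supplied ERR cell line exposed to compounds for 18 h at 37 C. Cells seeded 2,000 per well and pre-incubated 6 h before pin-tool compound transfer.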

[8] = system: estrogen-related receptor alpha (ERRalpha) with PGC-1alpha coactivator, human; experiment: qHTS assay to identify small molecule antagonists of the estrogen related receptor signaling pathway with the pleiotropic PPARgamma coactivator (PGC) (AID 1224821; calls by dose curve;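 further: lower luminescence signal means antagonism of PGC/ERR signalling; nearly all actives have a fitted effect of over 50% in size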)
Method in brief: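 PGC/ERR reporter cells; 6 h pre-incubation 37 C/5% CO2; pin-tool compound in DMSO, 18 h 37 C; One-Glo added, 30 min RT; luminescence read. qHTS antagonist mode.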

[9] = qHTS assay to identify small molecule antagonists of the estrogen related receptor signaling pathway with the pleiotropic PPARgamma coactivator (PGC) cell viability counter screen (AID 1224822;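 further: viability read after 17.5 h compound exposure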)
Method in brief: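 Viable cell signal (CellTiter-Fluor, 30 min, 37 C/5% CO2) was measured in PGC/ERR cells after a 17.5 h compound incubation.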

[10] = qHTS assay to identify small molecule agonists of the estrogen related receptor signaling pathway with the pleiotropic PPARgamma coactivator (PGC) (AID 1224823)
Method in brief: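 Luminescence readout (One-Glo, 30 min RT) from PGC/ERR cell line treated 18 h at 37 C with pin-tool-delivered DMSO compound solutions; cells plated 6 h before dosing. Quantitative HTS format.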

Luciferin 4-monooxygenase (Photinus pyralis), sequence (P08659 whole entry, looked up): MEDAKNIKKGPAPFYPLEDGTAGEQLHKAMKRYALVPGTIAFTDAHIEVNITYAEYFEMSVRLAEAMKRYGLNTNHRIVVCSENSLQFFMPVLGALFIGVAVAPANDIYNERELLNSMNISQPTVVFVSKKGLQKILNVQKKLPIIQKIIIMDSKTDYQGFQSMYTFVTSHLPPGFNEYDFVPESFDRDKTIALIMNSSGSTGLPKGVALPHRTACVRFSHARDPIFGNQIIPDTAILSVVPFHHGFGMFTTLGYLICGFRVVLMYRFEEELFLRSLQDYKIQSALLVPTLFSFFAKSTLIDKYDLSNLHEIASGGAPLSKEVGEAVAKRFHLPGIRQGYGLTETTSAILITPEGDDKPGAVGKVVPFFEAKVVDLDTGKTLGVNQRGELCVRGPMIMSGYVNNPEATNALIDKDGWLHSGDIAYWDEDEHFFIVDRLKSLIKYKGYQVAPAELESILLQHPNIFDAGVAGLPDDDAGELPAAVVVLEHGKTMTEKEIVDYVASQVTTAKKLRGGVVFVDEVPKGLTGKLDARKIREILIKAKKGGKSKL

SMILES: FC(F)(F)c1cccc(Cl)c1
- Potency [1]: inactive
- Potency [2]: inactive
- Potency [3]: inactive
- Potency [4]: inactive

SMILES: CCCCCC(C)OC(=O)COc1ccc(Cl)c2cccnc12 (configuration not stated)
- Potency [1]: inactive
- Potency [2]: inactive
- Potency [3]: inactive

SMILES: O=S(=O)(O)c1ccc(Nc2nc(Nc3ccc(/C=C/c4ccc(Nc5nc(Nc6ccc(S(=O)(=O)O)cc6)nc(N(CCO)CCO)n5)cc4S(=O)(=O)O)c(S(=O)(=O)O)c3)nc(N(CCO)CCO)n2)cc1
- Potency [1]: inactive
- Potency [2]: inactive
- Potency [3]: inactive
- Potency [4]: inactive
- Potency [5]: inactive

SMILES: CCN1C(=O)c2ccccc2C1Nc1ccc(OCCN2CCCCC2)cc1 (configuration not stated)
- Potency [1]: inactive
- Potency [2]: inactive
- Potency [3]: inactive
- Potency [4]: inactive
- Potency [5]: inactive

SMILES: Cc1nc2n(c(=O)c1CCN1CCC(c3noc4cc(F)ccc34)CC1)CCCC2
- Potency [1]: inactive
- Potency [2]: inactive
- Potency [3]: inactive
- Potency [4]: inactive
- Potency [5]: inactive

SMILES: COC(C)=O
- Potency [1]: inactive
- Potency [2]: inactive
- Potency [3]: inactive
- Potency [4]: inactive
- Potency [5]: inactive

SMILES: CC(C)CCCCCOC(=O)CCS
- Potency [1]: inactive
- Potency [2]: inactive
- Potency [3]: inactive
- Potency [4]: inactive
- Potency [5]: inactive

SMILES: COc1cc2nc(N3CCN(C(=O)c4ccco4)CC3)nc(N)c2cc1OC
- activity change, negative = cytotoxicity [1]: -9.47% [at 19 µM] (inactive)

SMILES: CNC(=O)c1ccccc1Sc1ccc2c(/C=C/c3ccccn3)n[nH]c2c1
- Potency [1]: inactive
- Potency [2]: inactive
- Potency [3]: 188 nM (active)
- Potency [4]: 26.6 µM (active)

SMILES: O=C(/C=C/c1ccc(O)c(O)c1)O[C@@H](C(=O)O)[C@@H](OC(=O)/C=C/c1ccc(O)c(O)c1)C(=O)O
- Potency [1]: inactive
- Potency [2]: inactive
- Potency [3]: inactive

SMILES: CCCC(=O)OC(C)(C)Cc1ccccc1
- Potency [1]: inactive
- Potency [2]: inactive
- Potency [3]: inactive
- Potency [4]: inactive

SMILES: Cc1c(F)c(N2CCNC(C)C2)cc2c1c(=O)c(C(=O)O)cn2C1CC1 (configuration not stated)
- Potency [1]: inactive
- Potency [2]: inactive
- Potency [3]: inactive
- Potency [4]: inactive

SMILES: CCCCNS(=O)(=O)c1ccc(C)cc1
- Potency [1]: inactive
- Potency [2]: inactive
- Potency [3]: inactive
- Potency [4]: inactive
- Potency [5]: inactive

SMILES: CCOC(=O)NNc1ccc(N(CC)CC(C)O)nn1 (configuration not stated)
- Potency [1]: inactive
- Potency [2]: inactive
- Potency [3]: inactive
- Potency [4]: inactive

SMILES: C[C@@H](O)[C@H](N)C(=O)O
- activity change, negative = cytotoxicity [1]: -1.86% [at 19 µM] (inactive)
- activity, negative = inhibition [2]: 42.8% [at 19 µM] (inactive)
- Potency [3]: inactive
- viability change, negative = cytotoxic [4]: 0.354% [at 19 µM] (inactive)

SMILES: CCO[Si](OCC)(OCC)OCC
- Potency [1]: inactive
- Potency [2]: inactive
- Potency [3]: inactive
- Potency [4]: inactive
- Potency [5]: inactive

SMILES: CC1(C)CCC[C@]2(C)[C@H]3CCO[C@]3(C)CC[C@@H]12
- Potency [1]: inactive
- Potency [2]: inactive
- Potency [3]: inactive
- Potency [4]: inactive

SMILES: CCCCC(CC)COC(=O)CCCCC(=O)OCc1ccccc1 (configuration not stated)
- Potency [1]: inactive
- Potency [2]: inactive
- Potency [3]: inactive

SMILES: CCOC(=O)Cn1cccc1-c1nc(-c2ccc(OC)cc2)c(-c2ccc(OC)cc2)s1
- Potency [1]: inactive
- Potency [2]: inactive
- Potency [3]: inactive
- Potency [4]: inactive
- Potency [5]: inactive

SMILES: O=C1NC(=O)[C@@H]2CC=CC[C@H]12
- Potency [1]: inactive
- Potency [2]: inactive
- Potency [3]: inactive
- Potency [4]: inactive

SMILES: CN1CCN2c3ccccc3Cc3ccccc3C2C1 (configuration not stated)
- Potency [1]: inactive
- Potency [2]: inactive
- Potency [3]: inactive
- Potency [6]: inactive
- outcome [7]: inactive
- Potency [8]: inactive
- Potency [9]: inactive
- outcome [10]: inactive
- Potency [4]: inactive
- Potency [5]: inactive

SMILES: CN(C)Cc1cc(C(C)(C)C)c(O)c(C(C)(C)C)c1
- Potency [1]: inactive
- Potency [2]: inactive
- Potency [3]: inactive
- Potency [4]: inactive
- Potency [5]: inactive

SMILES: Cc1cc(C(C#N)c2ccc(Cl)cc2)c(Cl)cc1NC(=O)c1cc(I)cc(I)c1O (configuration not stated)
- Potency [1]: inactive

SMILES: COC(=O)Nc1nc2ccc(C(=O)c3ccccc3)cc2[nH]1
- Potency [1]: inactive
- Potency [2]: inactive

SMILES: CCn1c2ccccc2c2cc([N+](=O)[O-])ccc21
- Potency [1]: inactive
- Potency [2]: inactive
- Potency [3]: inactive
- Potency [4]: inactive

SMILES: Oc1c(I)cc(Cl)c2cccnc12
- Potency [1]: inactive
- Potency [2]: inactive
- Potency [3]: 76.8 µM (active) and inactive

SMILES: CCC(CC)C(C)CCOC(C)=O (configuration not stated)
- Potency [1]: inactive
- Potency [2]: inactive
- Potency [3]: inactive
- Potency [4]: inactive
- Potency [5]: inactive

SMILES: CC(C)=CCC1=C(O)c2ccccc2C(=O)C1=O
- Potency [1]: inactive
- Potency [2]: inactive

SMILES: C=Cc1cccc(C)c1
- Potency [1]: inactive
- Potency [2]: inactive
- Potency [3]: inactive
- Potency [4]: inactive
- Potency [5]: inactive

SMILES: CCCC(=O)OCCc1ccccc1
- Potency [1]: inactive
- Potency [2]: inactive
- Potency [3]: inactive
- Potency [4]: inactive
- Potency [5]: 79.6 µM (active)

SMILES: C=Cc1ccccc1C=C
- Potency [1]: inactive
- Potency [2]: inactive
- Potency [3]: inactive
- Potency [4]: inactive

SMILES: Cc1ccc(-c2ccccc2)cc1
- Potency [1]: inactive
- Potency [2]: inactive
- Potency [3]: inactive

SMILES: CCC(=O)OC(=O)CC
- Potency [1]: inactive
- Potency [2]: inactive
- Potency [3]: inactive
- Potency [4]: inactive

SMILES: O=[N+]([O-])c1ccc(F)c(Cl)c1
- Potency [1]: inactive
- Potency [2]: inactive
- Potency [3]: inactive
- Potency [4]: inactive
- Potency [5]: inactive

SMILES: Cc1cc(C(C)(C)C)cc(C)c1CC1=NCCN1
- Potency [1]: inactive
- Potency [2]: inactive
- Potency [3]: inactive
- Potency [6]: inactive
- outcome [7]: inactive
- Potency [8]: inactive
- Potency [9]: inactive
- outcome [10]: inactive
- Potency [5]: inactive

SMILES: O=C1CCc2ccc(OCCCCN3CCN(c4cccc(Cl)c4Cl)CC3)cc2N1
- Potency [1]: inactive
- Potency [2]: inactive
- Potency [3]: inactive

SMILES: CCCCCCCCCCC[C@@H](C[C@@H]1OC(=O)[C@H]1CCCCCC)OC(=O)[C@H](CC(C)C)NC=O
- Potency [1]: inactive
- Potency [2]: inactive
- Potency [3]: inactive
- Potency [4]: inactive
- Potency [5]: inactive

SMILES: CCCCCCCCCCCC(=O)OCC(C)OC(=O)CCCCC(=O)O (configuration not stated)
- Potency [1]: inactive
- Potency [2]: inactive
- Potency [3]: inactive
- Potency [4]: inactive
- Potency [5]: inactive
